Results as given in PubChem BioAssay AID504558 (Broad Institute, 2011).
The campaign covered roughly 350,000 compounds. About 2,400 (0.69%) were called active. Rule as the data show it: active = inhibition above about 41%; inconclusive = no clear call, values can overlap the other calls; inactive = below that. Shown is part of a subset that was picked to be rich in actives.

test: blockers of LMP1-induced NF-kB reporter signal – cell-based, luminescence, single point, primary screen (AID 504558); conditions: LMP1-induced NF-kappaB luciferase reporter cells, at 12.5 µM, active compounds read high;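 also: 0% = neutral control wells and 100% = reference inhibitor control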

Compound	inhibition
CN(c1ccc2nc3ccccc3c(=O)n2n1)C1CCCCC1	76% (active)
CC1(C)CC(N2CCN(C(c3ccccc3)c3ccccc3)CC2)=CC(=[N+]2CCCCC2)C1	50.9% (active)
COCCCN1C(=O)C(CC(=O)NCc2cccs2)CC(C(=O)N2CCOCC2)=C1C (centres undefined)	-3.59% (inactive)
CC1c2nc3ccccc3n2C(CC(=O)NCCCN2CCOCC2)C(=O)N1Cc1ccccc1 (centres undefined)	0.985% (inactive)
CCN1C(=O)[C@H]2[C@@H](c3ccccc3)N[C@]3(CCCN(Cc4ccc(C)cc4)C3=O)[C@H]2C1=O	-1.4% (inactive)
Cc1cc(Nc2ccc(Br)cc2)nc2ccccc12	-19.5% (inactive)
C[C@H]1CN([C@@H](C)CO)S(=O)(=O)c2ccc(-c3cccc(F)c3)cc2O[C@@H]1CN(C)C	-3.16% (inactive)
Cc1ccc(S(=O)(=O)N(CCc2ccccc2)c2ccc3c(c2)C2CC3CCN2C(=O)OCc2ccccc2)cc1 (centres undefined)	-3.7% (inactive)
O=S1(=O)CCN(C2CCCCCCCCCCC2)CC1	3.93% (inactive)
CCc1nc2c(=O)[nH]cnc2o1	1.63% (inactive)
CC(=O)Nc1ccc2nc(NC(=O)CS(=O)(=O)c3ccc(F)cc3)sc2c1	-1.73% (inactive)
Cc1cc(Cl)ccc1C(=O)C1CCCN(C(=O)c2ccc3c(c2)OCO3)C1 (centres undefined)	-1.16% (inactive)
Cc1ccc(-c2cc(C(=O)NCc3cn(C)nc3C)c3cc(Br)ccc3n2)cc1	-3.18% (inactive)
Cc1cc(-n2nc(C)cc2C)n2ncc(-c3ccccc3)c2n1	-21% (inactive)
CC[C@]1(C(=O)OC)[C@H]2C(=O)N(Cc3ccccc3)C(=O)[C@H]2[C@H]2CN=C(SCc3ccccc3)N21	-0.0665% (inactive)
Cc1ccc(C(=O)N2CCCc3ccccc32)c(Cl)c1	6.82% (inactive)
O=C(Nc1ccc(N2CCN(C(=O)C3CC3)CC2)cc1)c1cccs1	4.6% (inactive)
CSc1nc(-c2ccccc2)nc(C(Cl)Cl)n1	85.7% (active)
CCc1ccc(CN(C)C(=O)CCc2nnc(-c3ccc(-c4ccccc4)cc3)o2)nc1	5.34% (inactive)
CC[C@]1(C(=O)OC)[C@H]2C(=O)N(Cc3ccccc3)C(=O)[C@H]2[C@H]2CN=C(SCc3ccc(Cl)cc3)N21	87.9% (active)
COCCNC(=O)CSc1nc(N)c(NC(=O)c2ccco2)c(=O)[nH]1	2.34% (inactive)
COCC(=O)N(C)C[C@H]1Oc2cc(Br)ccc2S(=O)(=O)N([C@H](C)CO)C[C@H]1C	0.42% (inactive)
N#CCCC(C#N)(c1cccnc1)N1CCOCC1 (centres undefined)	2.43% (inactive)
Cc1ccc(CN(C)C[C@@H]2OCc3cnnn3CCCC(=O)N([C@@H](C)CO)C[C@H]2C)cc1	0.256% (inactive)
